Screening data from PubChem.
MLLE-PAM2 inh: inhibitors of microRNA-mediated deadenylation, human PABP1 MLLE binding. actives 0.36% (n = 360,000). P11940. AID 588489. inhibition, % at 20 µM. GST-MLLE / FITC-PAM2 fluorescence polarization; in the data active means inhibition above about 35%, passing the limit was not always enough;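 further: plate controls were DMSO wells with GST-MLLE for no effect and wells lacking GST-MLLE protein for full effect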
eIF4H FP inh: inhibitors of RNA binding by human eIF4H; Q15056; actives 0.94% (n = 290,000); eIF4H fluorescence polarization binding assay; AID 2012; inhibition, % at 35 µM;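 further: calls also rest on retests at 20 µM and on dose response follow-up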
PABP polyA inh: PABP-poly(A) binding inhibition; actives 1% (n = 290,000); PABP-poly(A) RNA binding, fluorescence polarization; P11940; inhibition, % at 35 µM;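 further: calls also rest on retests at 20 µM and on dose response follow-up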
NRP1-CendR mod: modulators of CendR peptide binding to human neuropilin-1. O14786. FAM-RPARPAR peptide binding to NRP-1, fluorescence polarization. inhibition, % at 25 µM. actives 0.85% (n = 360,000);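 active means inhibition or corrected inhibition above about 18%, plus a signal ratio from 0.5 to 1.5, limit read from the data, passing the limit was not always enough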
* = called active by the depositor; u = inconclusive; x = no result given. Compounds with a hit are over-represented: about 2.1% of the library has one in this group of screens. Unless noted, how the calls were made is not given here.

SMILES	MLLE-PAM2 inh	eIF4H FP inh	PABP polyA inh	NRP1-CendR mod
Cc1ccc(N=CC2=C(O)CC(C)(C)CC2=O)nc1	7.5	-4.4	-5.3	24.1*
CN(Cc1nc(-c2cccnc2)no1)S(=O)(=O)c1ccc(Br)cc1	0.5	-6.2	11.3	3.4
Cc1ccc(-c2cc(-c3ccc(Cl)cc3)c(C#N)c(N)n2)o1	-8.7	91.1	59.3	-52.1
CC(C)Cc1nnc(NC(=O)Cc2cccs2)s1	-58.3	73.7*	55.3*	-85.6
CC(C)(C)c1nnc(NC(=O)c2cc(-c3ccccc3)nc3ccccc23)s1	29.2	-5.4	-10.7	3.6
Cc1c(CCC(=O)O)c(=O)oc2c(C)c3occ(-c4ccc(Br)cc4)c3cc12	-14.5	72.1*	80.0*	-150.3
CCOC(=O)CNC(c1ccccc1)c1cc(Br)ccc1NC(=O)OCC (stereo unspecified)	-0.1	103.7*	54.8*	-1.7
CCCn1c(SCC(=O)NCCc2ccccc2)nnc1-c1ccccn1	10.8	-0.6	3.4	5.4
CCNC(=S)N1CCN(c2ccccn2)CC1	-128.6	-1.7	1.2	3.9
O=C(/C=C/c1cccc(Br)c1)OCC(=O)N1CCN(c2ccccc2)CC1	2.0	x	x	27.1*
COc1ccc(/C=C2/SC(=S)N(Cc3ccccc3)C2=O)cc1O	-9.8	1.8	7.3	-15.6
NC(=O)c1csc(CCNC(=O)c2ccccc2)n1	-6.5	x	x	5.3
Cc1ccc(C)c(S(=O)(=O)N2CCN(C(=O)CSc3ccccc3F)CC2)c1	3.8	-6.3	1.2	23.7*
Fc1ccc(N2CCN(C3=Nc4cccc5cccc3c45)CC2)cc1	-31.9	3.1	3.7	-71.6
COC(=O)[C@@H]1ON2OCC(C)=C3CCCC[C@@]32[C@H]1C(=O)OC	x	x	x	7.8
CSc1ccc(CN(C)CC(=O)NC(=O)NCCC2=CCCCC2)cc1	8.7	x	x	-1.0
CCOc1cccc(=O)c2c(C)oc(C)c12	43.8*	-0.6	20.8	7.1
COc1ccc(NS(=O)(=O)c2ccc(N3CCCC3)c(NC(=S)Nc3cccc(C)c3C)c2)cc1	28.0	10.4	7.7	10.8
NC(=O)c1c(NC(=O)C2CCCO2)sc2c1CCCCC2 (stereo unspecified)	40.9*	12.2	-12.6	-15.3
Cc1ccccc1-n1ncc2c1CC(C)(C)CC2NC(=O)c1ccncc1 (stereo unspecified)	-0.5	-6.9	-5.6	44.2*
CC1=NN2C(=N)/C(=C\c3ccc(SCc4ccccc4)o3)C(=O)N=C2S1	5.4	u	121.0*	-59.4
CCCCn1c(N)c(N(CC(C)C)C(=O)c2ccc(Cl)c(S(=O)(=O)N3CCCC3)c2)c(=O)[nH]c1=O	3.8	x	x	-6.1
CCCCOc1ccc(CSCCN=C(N)N)cc1	1.1	-4.9	8.3	39.7*
CCOC(=O)C1=C[C@@H](c2ccccc2)N(S(=O)(=O)c2ccc(C)cc2)[C@H]1c1ccc(F)cc1	-6.6	x	x	-2.3
COc1cccc2cc(-c3ccnc(=S)[nH]3)oc12	x	-0.8	8.7	x
SMILES	MLLE-PAM2 inh	eIF4H FP inh	PABP polyA inh	NRP1-CendR mod
COc1ccc(OC)c(C(=O)COC(=O)c2cccnc2Cl)c1	-1.3	5.4	-2.2	15.7
CCn1c(SCC(=O)N/N=C/C(C)=C\c2ccco2)nnc1-c1ccccc1	-8.1	51.4*	7.0*	-29.6
NC(=O)c1c(NC(=O)C2CCCO2)sc2c1CCC2 (stereo unspecified)	12.7	6.7	10.9	-16.0
O=C(Nc1ccc2c(c1)OCCO2)C1c2ccccc2OCC(=O)N1CC(F)(F)F (stereo unspecified)	x	x	x	-6.6
CNC(=O)COC(=O)c1cc(-c2ccco2)nc2ccccc12	-4.7	73.7*	59.6*	-1.4
Cc1cc(C)n(CC(=O)NNC(=O)C2CC(=O)N(Cc3ccccc3Cl)C2)n1 (stereo unspecified)	-6.0	-10.3	2.3	-2.6
COc1cc(CC(=O)OCC(=O)N2C(C)CCCC2C)cc(OC)c1OC (stereo unspecified)	-11.4	7.5	10.2	25.6*
Cc1cccc(NC(=O)CSc2nnc(-c3ccco3)c(-c3ccco3)n2)c1C	33.1	91.1*	62.5*	-8.4
COc1ccc(-c2csc(NCCc3nc4cc(C(=O)NCCCO)ccc4n3Cc3ccc(C)cc3)n2)cc1	-68.5	x	x	27.0*
Oc1[nH]c2ccccc2c1N=Nc1ccccc1Cl	4.0	x	x	-26.9
O=c1cc(CN2CCCc3ccccc32)nc2sccn12	123.9	94.0*	-16.5	45.6
Cc1ccc(-n2nnc3c(SCC(=O)NCc4ccco4)ncnc32)cc1	33.0	7.8	-1.0	-22.8
CC1CCN(S(=O)(=O)c2c[nH]c(=O)[nH]c2=O)CC1	12.9	x	x	-14.4
Cc1nc2ccccn2c1/C(O)=C1\C(=O)C(=O)N(CCN(C)C)C1c1ccco1 (stereo unspecified)	50.3*	8.7	10.2	9.5
O=C(N/N=C/c1ccc2c(c1)OCO2)c1cc(-c2ccccc2)nc2ccccc12	-3.7	4.0	7.4	26.2*
Cn1c(N)c(C(=O)COC(=O)/C=C/c2ccc(Cl)c(Cl)c2)c(=O)n(C)c1=O	-2.2	x	x	25.3*
